The supplement of paper PMC10981050
Several values for one entry are separate records, joined by “and”; a condition that tells them apart may be missing. Equal values may be shown once. Where a name gives a salt, the structure may show the parent alone.

Legend:
Test in all cases: cell viability relative to vehicle control; higher = less cytotoxic
Settings in all cases: 10 µM
[1] = test system: K562
In short: (§1)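 CRISPR-edited mutant clones and isogenic wild-type clones from four leukaemia lines were screened against Selleck bioactive, kinase and epigenetic probe libraries, with identity-inconsistent compounds excluded. Each compound was acoustically dispensed at a single 10 µM dose into 384-well plates holding 2000 cells in 50 µL medium per well. After 48 h the supernatant was removed and CellTiter-Glo luminescence was read. Viability was expressed as percent of the on-plate vehicle control and analysed in Genedata Screener.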

[2] = test system: MARIMO
In short: as §1

[3] = test system: MOLM14
In short: as §1

[4] = test system: OCI-AML2
In short: as §1

SMILES	cell viability ([1]; SRSF2 genotype: SRSF2 P95H/wt)	cell viability ([1]; SRSF2 genotype: SRSF2 wt/wt)	cell viability ([2]; SRSF2 genotype: SRSF2 P95H/wt)	cell viability ([2]; SRSF2 genotype: SRSF2 wt/wt)	cell viability ([3]; SRSF2 genotype: SRSF2 P95H/wt)	cell viability ([3]; SRSF2 genotype: SRSF2 wt/wt)	cell viability ([4]; SRSF2 genotype: P95H/wt)	cell viability ([4]; SRSF2 genotype: wt/wt)
Clc1ccc(C(c2c[nH]c3ccccc23)c2c[nH]c3ccccc23)cc1	83% and 83.3%	76.5%	86.3%	93.2%	62.7%	73%	92%	96.7%
O=C(NOCCO)c1ccc2cncn2c1Nc1ccc(I)cc1F	78.1% and 89.5%	80.8%	41.2%	37%	43.5%	27%	39.1%	40.2%
CNC(=O)c1ccc(N2C(=S)N(c3cnc(C#N)c(C(F)(F)F)c3)C(=O)C23CCC3)cc1F	98.6% and 98.8%	103%	104%	110%	98.4%	109%	96.2%	88.1%
CO[C@@H]1[C@H](OC(=O)/C=C/C=C/C=C/C=C/C(=O)O)CC[C@]2(CO2)[C@H]1[C@@]1(C)O[C@@H]1CC=C(C)C [Fumagillin]	77.1% and 77.5%	72.3%	51.5%	69.4%	50.9%	50.5%	72.4%	63%
COc1cc2oc(=O)ccc2cc1O [Isoscopoletin]	95.2% and 95.4%	96.4%	95.6%	94.7%	104%	97.2%	97.1%	93.8%
C=CC[N+]1([C@H]2C[C@H]3[C@@H]4CC[C@H]5C[C@H](O)[C@@H](N6CCOCC6)C[C@]5(C)[C@H]4CC[C@]3(C)[C@H]2OC(C)=O)CCCC1 [Rocuronium bromide]	98.3% and 90.4%	91.2%	90.3%	95.3%	103%	96.7%	88.1%	99.3%
COc1nc(OCc2cccc(-c3ccccc3)c2C)ccc1CNCCNC(C)=O [BMS202 (PD-1/PD-L1 inhibitor 2)]	10.8% and 26.5%	32.6%	60.9%	59%	41.6%	31.9%	53.5%	51.3%
Cc1nc(C(=O)NCC(=O)O)c(O)c2ccc(Oc3ccccc3)cc12 [Roxadustat (FG-4592)]	89.4% and 79.4%	85.7%	79.1%	82.7%	88.5%	84.3%	83.9%	87.5%
CN(C)C(=O)c1ccc(S(=O)(=O)c2ccc(NC(=O)C(C)(O)C(F)(F)F)c(Cl)c2)cc1 (stereo not drawn)	75.7% and 74.8%	74.2%	60.1%	58%	78.4%	84.5%	52.9%	55.2%
CN(CCNc1ccnc2cc(Cl)ccc12)CCNc1ccnc2cc(Cl)ccc12	17.1% and 23.8%	18.8%	19.4%	11.8%	0.51%	0.43%	0.35%	0.6%
COc1ccc(NS(=O)(=O)c2sc3ccc(Cl)cc3c2C)cc1N1CCNCC1	99.5% and 98.2%	104%	100%	99.2%	96.4%	106%	87.9%	78%
CCS(=O)(=O)c1cccc(-c2cc(C(=O)NC3CCN(C)CC3)c(C)c3[nH]c4ncc(C)cc4c23)c1	29% and 32.2%	21.9%	11.9%	7.33%	2.91%	2.2%	4.55%	11.1%
C=C(C)[C@@H]1CC[C@]2(C=O)CC[C@]3(C)[C@H](CC[C@@H]4[C@@]5(C)CC[C@H](O)C(C)(C)[C@@H]5CC[C@]43C)[C@@H]12 [Betulinicaldehyde]	101% and 97.2%	102%	95.1%	94.2%	103%	98%	94.5%	92%
Nc1ccc(C(=O)Nc2cccc(-c3nc(N4CCOCC4)c4oc5ncccc5c4n3)c2)cn1	75.4% and 89.9%	95.8%	73.7%	79.4%	103%	104%	86.7%	89.1%
O=c1c(-n2ccnn2)c[nH]n1-c1cc(N2CCOCC2)ncn1 [Molidustat(BAY 85-3934)]	96.1% and 100%	90.2%	81.8%	98.1%	87.9%	93.6%	85.2%	87.9%
Cn1cnc(=N)c2[nH]cnc21 [3-Methyladenine (3-MA)]	94.6% and 88.8%	106%	82.6%	92.4%	88%	92%	93.4%	97.6%
CC(C)(O)C1CCC(C)(C2C(O)CC3(C)C4CC(O)C5C(C)(C)C(O)CCC56CC46CCC23C)O1 (stereo not drawn) [Cyclogalegenol]	93.6% and 88.3%	89.8%	93.5%	104%	94%	95.7%	97.4%	103%
CC(C)Oc1ccc(C(=O)N[C@H](CNC(=O)CN(C)C)Cc2ccc(-c3cn4cccc([C@H](C)O)c4n3)cc2)cc1Cl	20.3% and 30.1%	36.2%	34.6%	26.3%	9.14%	1.72%	12.4%	14.5%
COc1cc(O)c2c(=O)cc(-c3ccc(O)c(O)c3)oc2c1 [Hydroxygenkwanin]	85.2% and 89.8%	88.9%	45.7%	69.4%	57.5%	58.8%	58.3%	56.4%
CC(C)(C)c1[nH]cnc1/C=c1\[nH]c(=O)/c(=C/c2ccccc2)[nH]c1=O [NPI-2358 (Plinabulin)]	10.3% and 31%	31.4%	7.45%	11%	1.68%	1.52%	2.13%	5.45%
O=C(Nc1ccccc1)Nc1ccc(-c2ccc(C(=O)[C@@H]3CCC[C@H]3C(=O)O)cc2)cc1	96.9% and 97.6%	98.8%	106%	106%	102%	103%	103%	109%

SMILES	cell viability ([1]; SRSF2 genotype: SRSF2 P95H/wt)	cell viability ([1]; SRSF2 genotype: SRSF2 wt/wt)	cell viability ([2]; SRSF2 genotype: SRSF2 P95H/wt)	cell viability ([2]; SRSF2 genotype: SRSF2 wt/wt)	cell viability ([3]; SRSF2 genotype: SRSF2 P95H/wt)	cell viability ([3]; SRSF2 genotype: SRSF2 wt/wt)	cell viability ([4]; SRSF2 genotype: P95H/wt)	cell viability ([4]; SRSF2 genotype: wt/wt)
CC1(C)CC[C@]2(C(=O)O[C@@H]3O[C@H](CO)[C@@H](O)[C@H](O)[C@H]3O)CC[C@]3(C)C(=CC[C@@H]4[C@@]5(C)CC[C@H](O[C@@H]6O[C@H](C(=O)O)[C@@H](O)[C@H](O)[C@H]6O[C@@H]6O[C@H](CO)[C@@H](O)[C@H](O)[C@H]6O)C(C)(C)[C@@H]5CC[C@]43C)[C@@H]2C1 [Ginsenoside Ro]	101% and 95.6%	95.9%	102%	110%	100%	98.5%	97.8%	109%
Cc1cc(SCc2sc(-c3ccc(C(F)(F)F)cc3)nc2C)ccc1OCC(=O)O	102% and 95.2%	96.7%	92%	103%	87.6%	97.3%	90.4%	95.4%
COc1cc(OC)c(NC(=O)Nc2cc(C)on2)cc1Cl	91.9% and 83.8%	85.7%	86.4%	86.6%	61.3%	74.5%	73.4%	74.3%
CC(C)(C)NCC(O)c1ccc(O)c(CO)c1 (stereo not drawn) [Salbutamol]	104% and 102%	110%	108%	107%	99.4%	106%	101%	97.1%
O=C1O[C@H]2[C@@H]3OC(=O)c4cc(O)c(O)c(O)c4-c4c(cc(O)c(O)c4O)C(=O)OC[C@H]2O[C@@H](OC(=O)c2cc(O)c(O)c(O)c2)[C@@H]3OC(=O)c2cc(O)c(O)c3c2[C@@H]2C1=CC(=O)[C@](O)(O3)C2(O)O [Geraniin]	94.9% and 95.9%	103%	97.3%	86%	106%	97.7%	96.1%	92.1%
Cn1cc(-c2ccc3nnc(C(F)(F)c4ccc5ncccc5c4)n3n2)cn1	94.1% and 97.8%	98.8%	102%	105%	96%	99.2%	86.9%	89.6%
CC(S)C(=O)NCC(=O)O (stereo not drawn) [Tiopronin (Thiola)]	111% and 110%	104%	105%	105%	100%	105%	100%	112%
COc1cc(C=O)c([N+](=O)[O-])cc1OC	104%	110%	95.3%	92.6%	95.8%	109%	111%	125%
N#CC1(c2ccc(NC(=O)c3cccnc3NCc3ccncc3)cc2)CCCC1 [Apatinib mesylate]	79.4% and 87.5%	81.8%	77.7%	86.2%	45.8%	42.6%	68.4%	62.5%
CC(C)=CCC[C@](C)(O)[C@H]1CC[C@]2(C)[C@@H]1[C@H](O)C[C@@H]1[C@@]3(C)CC[C@H](O[C@@H]4O[C@H](CO)[C@@H](O)[C@H](O)[C@H]4O[C@@H]4O[C@H](CO)[C@@H](O)[C@H](O)[C@H]4O)C(C)(C)[C@@H]3CC[C@]12C [20S-Ginsenoside Rg3]	107% and 97.7%	101%	108%	108%	101%	102%	105%	104%
Cc1cc(Nc2ncnc3ccc(-c4ccc(CNCCS(C)(=O)=O)o4)cc23)ccc1Oc1ccn2ncnc2c1 [HER2 Inhibitor 1]	96.3% and 102%	105%	107%	108%	93%	101%	95.7%	89.6%
O=C(CCc1ccc(O)cc1)c1c(O)cc(O[C@@H]2O[C@H](CO)[C@@H](O)[C@H](O)[C@H]2O)cc1O [Trilobatin]	96.2% and 98.8%	96.8%	99.7%	105%	89.2%	98.9%	92.6%	106%
Clc1cccc(CN=C2Nc3ccccc3NC23CCNCC3)c1 [Liproxstatin-1]	68.8% and 75.6%	70%	73%	70.1%	68.9%	80.1%	93.5%	71.5%
CN1CCN(c2ccc(Nc3cc(-c4cccc(-n5ccc6cc(C7CC7)cc(F)c6c5=O)c4CO)cn(C)c3=O)nc2)CC1	15.9% and 12.5%	29.8%	18.2%	0.49%	0.81%	1.57%	2.87%	4.49%
COc1cccc(-c2cc(F)ccc2C2Cc3nc(N)nc(C)c3C(=O)N2)n1 (stereo not drawn)	21.2% and 27.1%	24%	29.6%	24.7%	1.82%	3%	15.3%	19.9%
Cc1nc(C)c(C)nc1C [Tetramethylpyrazine]	111% and 112%	118%	107%	111%	108%	107%	112%	116%
O=C1Cc2ccccc2N1 [Oxindole]	96.9% and 92%	98.4%	98.2%	103%	95%	98.9%	95.9%	105%
NC(=O)c1cccc2cn(-c3ccc(C4CCCNC4)cc3)nc12 (stereo not drawn) [MK-4827(Niraparib)]	102% and 104%	86.9%	40.9%	57.4%	25.2%	8.96%	45.3%	51.5%
COc1ccc(-c2cc(=O)c3c(O)cc(O)cc3o2)cc1 [Acacetin]	106%	99.1%	102%	115%	107%	107%	88.7%	102%
OC[C@H]1O[C@@](CO)(OC[C@@]2(OC[C@@]3(OC[C@@]4(O[C@H]5O[C@H](CO)[C@@H](O)[C@H](O)[C@H]5O)O[C@H](CO)[C@@H](O)[C@@H]4O)O[C@H](CO)[C@@H](O)[C@@H]3O)O[C@H](CO)[C@@H](O)[C@@H]2O)[C@@H](O)[C@@H]1O [1F-Fructofuranosylnystose]	110% and 109%	104%	109%	103%	103%	107%	101%	108%
